Bioassay records: PubChem, National Center for Advancing Translational Sciences (NCATS)
In the library only some 4.6% were active in any assay of this set; here they are far more common.
D1 PAM: enhances dopamine response at the human D1 receptor; HEK293 TREx D1 cells, calcium flux, dopamine EC20 potentiation; 360,000 compounds, 0.036% hits; potentiation, % at 10 µM; P21728; in the data active means potentiation above about 30%; further: 0% is about no effect
Target sequence (P21728 whole entry, looked up): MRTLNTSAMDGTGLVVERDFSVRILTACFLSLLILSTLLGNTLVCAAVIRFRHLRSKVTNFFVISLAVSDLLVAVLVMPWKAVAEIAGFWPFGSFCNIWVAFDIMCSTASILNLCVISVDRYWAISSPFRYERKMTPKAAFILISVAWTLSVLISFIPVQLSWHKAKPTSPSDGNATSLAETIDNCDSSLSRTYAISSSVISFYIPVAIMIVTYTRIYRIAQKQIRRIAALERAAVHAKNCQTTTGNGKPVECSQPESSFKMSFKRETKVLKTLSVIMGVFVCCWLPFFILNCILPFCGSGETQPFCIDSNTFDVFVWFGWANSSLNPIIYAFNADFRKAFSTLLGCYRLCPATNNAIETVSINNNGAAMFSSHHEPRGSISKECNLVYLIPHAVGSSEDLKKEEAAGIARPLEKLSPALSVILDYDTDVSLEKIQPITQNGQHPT
D1 antagonist: human D1 dopamine receptor antagonism; HEK293 TREx D1 cells, calcium flux, dopamine EC80; stronger effect = lower value; 360,000 compounds, 3.2% hits; activity change, negative = inhibition, % at 10 µM; P21728; in the data active means activity change below about -30%; further: on the % scale 0 is the no-effect control and ±100 the full control effect
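Tetracycline-induced HEK293 T-REx cells with force-coupled D1 receptor were loaded with a no-wash calcium dye. Compound was added after a 10 s baseline and read kinetically for 180 s; EC80 dopamine was then added and calcium flux followed another 180 s.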
TRHR PAM: allosteric enhancers of human TRH receptor; enhancement, % at 2 µM; AID 493056; 360,000 compounds, 0.66% hits; P34981; TRHR cells, fluo-8 calcium fluorescence, EC20 TRH enhancement; in the data active means enhancement above about 30%; further: 0% is about no effect
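Enhancer read-out: after compound pinning and an initial kinetic agonist-mode read, an EC20 of TRH (10 nM final) was injected and fluo-8 calcium signal (Ex 480/Em 530) followed at 1 s/cycle for 100 cycles in TRHR-expressing cells.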
TRHR ag: TRH receptor (human) agonism; TRHR cells, calcium flux fluo-8, FDSS agonist mode; 360,000 compounds, 0.18% hits; P34981; activation, % at 2 µM; further: 0% is about no effect
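Fluo-8-loaded TRHR cells; 10 s baseline, compound added, kinetic Ca2+ fluorescence read 1/s, agonist mode.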
D1 ag: activates the human D1 dopamine receptor | P21728 | HEK293 T-REx D1 cells, calcium flux, agonist mode | activation, % at 2 µM | 360,000 compounds, 1% hits; further: 0% is about no effect
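Inducible HEK293 T-REx D1 cells, force-coupled to calcium signalling, were plated at 4000 cells/well with tetracycline and held overnight at 30 C. After no-wash calcium dye loading, compound-evoked calcium rise over 180 s flagged agonists.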
Starred values were filed as active, the others as inactive; nt = no result shown. Unless noted, no stated cut-off is given here; in the data, active means activation above about 30%; inactive means the rest.

SMILES	D1 PAM	D1 antagonist	TRHR PAM	TRHR ag	D1 ag
COc1ccc(NC(=O)C(C)Sc2nnc(C3CC3)n2C2CC2)cc1 (stereo unspecified)	-8	4	-2	0	2
CN1CCN(CCCNC(=O)CCC(=O)N2CCOc3ccccc32)CC1	7	20	5	0	3
N#Cc1ccc(/C=C/C(=O)c2ccco2)cc1	-8	-4	-4	0	5
NS(=O)(=O)c1ccc(-n2nncc2C23CC4CC(CC(C4)C2)C3)cc1	-2	-91*	4	0	1
S=C(Nc1ccc(Br)cc1)NC1CCCC1	-7	-50*	-8	1	16
O=C(NCCc1ccccc1)c1nnc(Cc2cccc(F)c2)o1	0	5	-4	0	38*
O=C(NCCC1=CCCCC1)c1ccc(Br)o1	-7	6	-4	0	0
C=CCNC(=O)c1onc(CSc2ccccn2)c1C(=O)NCC=C	0	-60*	2	0	2
COc1ccccc1C(=O)Nc1ccncc1	-4	6	35*	0	1
Cc1ccc(NC(=O)Cn2ccn(-c3ccccc3)c(=O)c2=O)cc1	-2	6	-4	0	-2
Cc1ccccc1NC(=O)C1CCN(C(=O)c2ccc(F)cc2)CC1	-2	4	-2	0	3
CCn1c(SCC(=O)N(C)CC(=O)Nc2cccc(OC)c2)nnc1-c1ccco1	0	2	27	0	4
COc1ccc(S(=O)(=O)N2CCN(c3ccccc3F)CC2)cc1-c1noc(C)n1	-3	-34*	-7	74*	6
O=C1CC(N2CCN(c3ccc(O)cc3)CC2)C(=O)N1Cc1cccs1 (stereo unspecified)	4	4	4	0	0
CN1CCN(CC(=O)N2CCn3c4c(c5cc(C6CCCCC6)ccc53)CCCC42)CC1 (stereo unspecified)	-16	-38*	5	2	25
COc1ccc(C2=NN(C(N)=S)C(c3ccccc3)C2)cc1 (stereo unspecified)	1	-30*	0	-1	5
COc1cccc(CN(Cc2cccnc2)S(=O)(=O)c2ccc(-n3cnnn3)c(C)c2)c1	0	-32*	3	-1	15
CC(=O)c1ccc(NC(=O)c2ccc3snnc3c2)cc1	-3	-24	-14	1	2
COc1ccccc1CN(C)C(=O)c1ccc(COc2ccccc2)cc1	-4	-4	-12	-1	11
CCC(=O)c1ccc(OCc2ccc(C#N)cc2)cc1	-3	-37*	-6	0	-1
COC(=O)COc1ccc(Oc2nc(NC(C)(C)C)nc(N(C)C)n2)nn1	0	-5	3	0	0
Fc1ccc(CNC(=S)Nc2cccc(C(F)(F)F)c2)cc1	-12	-23	8	0	-1
Cc1noc(C)c1S(=O)(=O)NC1CCN(Cc2ccccc2)CC1	-4	-41*	6	0	6
CCOc1ccc(S(=O)(=O)NCCC(=O)N(C)CC(=O)Nc2ccc(OC)cc2)cc1	-11	-43*	15	0	2
Cc1ccc(C(=O)NCC(c2ccc3c(c2)OCO3)N2CCOCC2)cc1 (stereo unspecified)	-4	0	-4	0	-1
SMILES	D1 PAM	D1 antagonist	TRHR PAM	TRHR ag	D1 ag
CCc1ccc(NS(=O)(=O)c2cc(-c3cnc(C4CC4)o3)ccc2C)cc1	1	2	5	-1	3
COc1cc(/C=N/N2C(=O)CSC2=S)ccc1O	-1	2	1	6	15
COc1ccccc1CNC(=O)CC1N=C2c3ccccc3N=C(SCC(=O)Nc3ccc(F)cc3)N2C1=O (stereo unspecified)	-1	-11	3	-1	-2
COC(=O)c1ccc(-n2cncn2)c([N+](=O)[O-])c1	-2	17	37*	0	3
CC(C)CC(=O)NC(=S)Nc1ccc(NC(=O)c2ccco2)cc1	-3	-36*	4	0	11
COc1ccc2oc(C(=O)OCC(=O)Nc3ccc(N4CCOCC4)cc3)c(C)c2c1	-20	-31*	2	0	0
Cc1ccc(NS(=O)(=O)c2ccc(-c3cnc(C4CC4)o3)cc2)cc1	-3	-18	-2	1	8
Cc1cc(=O)n2[nH]c(SCc3ccccc3)nc2n1	-1	4	-10	0	0
CCOC(=O)N1CCN(C(=S)NC2CCCC2)CC1	-3	15	33*	0	1
CCOC(=O)c1ccc(NC(=O)c2ccc(OC(C)C)c(OC)c2)cc1	-13	-32*	-4	-1	0
CCNC(=S)NNC(=O)c1cc(-c2cc(C)ccc2C)nc2ccccc12	-3	-31*	10	-1	2
CCc1sc(C(=O)NCCCn2ccnc2)cc1Br	-11	6	31*	-2	2
CN(C)S(=O)(=O)c1ccc2c(c1)N(CC(=O)N1CCN(c3ccccc3F)CC1)CCS2	-1	20	-3	0	0
O=S(=O)(c1ccccc1)N1CCN(S(=O)(=O)c2ccc3c(c2)OCCO3)CC1	-6	14	-3	0	6
COc1ccc(CCNC(=O)c2csc3c2CCCCC3)c(OC)c1	-6	-14	-10	2	8
Cc1nn(C)c2c1c(-c1ccccc1)cc(=O)n2Cc1ccc(Cl)cc1	-5	-5	39*	1	18
Cc1ccc(S(=O)(=O)N2CCOC23CCN(C(=O)c2cc(Cl)ccc2Cl)CC3)cc1	-9	-25	-4	0	7
CCOC(=O)c1c(C)[nH]c(C2=NNC(=Nc3ccc(OCC)cc3)SC2)c1C	-16	-72*	4	-1	-2
COC(=O)c1cc(S(=O)(=O)N2CCCC(C)C2)cn1C (stereo unspecified)	-1	-8	-2	0	2
NC(=O)COc1ccc(=O)n(-c2ccccc2)n1	nt	-42*	-3	1	3
Cc1sc2nc(C)n(/N=C/c3ccc(O)cc3O)c(=O)c2c1C	-7	-84*	-8	0	14
COCCNc1ccc(N2C(=O)CCCC2=O)cc1[N+](=O)[O-]	-3	-47*	-4	0	1
FC(F)(F)c1cc(-c2ccco2)nc(NCc2ccccc2)n1	-5	33	-4	1	8
Cc1ccc(/C=C/C(=O)OCC(=O)Nc2ccccc2Sc2ccccc2)cc1	-3	-11	-14	2	32*
Nc1nonc1C(=O)NCCNCc1ccccc1	2	-47*	-4	0	4
